The panel holds about 79,000 compounds, 15% with a hit somewhere; the sample as a whole holds those more often. Rule as the data show it: active = growth inhibition above about 70%; inactive = the rest.
Tests used:
[1] = NCI Yeast Anticancer Drug Screen. Data for the rad50 strain (AID 155);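 also: 0% = growth of vehicle-only cultures of the same strain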; settings: S. cerevisiae rad50 strain growth inhibition; at 50.0 µM; active compounds read high
Outline: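 Vehicle-treated cultures provide the reference for the growth inhibition reported for compound-exposed, repair-deficient yeast.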

[2] = NCI Yeast Anticancer Drug Screen. Data for the mec2-1 strain (AID 157); settings: S. cerevisiae mec2-1 strain, at 50.0 µM, active compounds read high
Outline: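 Mutant yeast (mec2-1) grown with compound; growth inhibition relative to vehicle control reported.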

[3] = NCI Yeast Anticancer Drug Screen. Data for the sgs1 mgt1 strain (AID 161);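 also: 0% = growth of cultures given vehicle only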; settings: S. cerevisiae sgs1 mgt1 strain, at 50.0 µM, active compounds read high
Outline: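 Compounds are added to genetically altered yeast, and growth is compared with cultures given vehicle alone to give percent inhibition.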

[4] = NCI Yeast Anticancer Drug Screen. Data for the cln2 rad14 strain (AID 165);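 also: 0% = growth equal to vehicle treated cultures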; settings: S. cerevisiae cln2 rad14 strain, at 50.0 µM, active compounds read high
Outline: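 Readout is yeast growth inhibition versus vehicle-treated controls, using a strain with cln2 and rad14 alterations exposed to compound.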

[5] = NCI Yeast Anticancer Drug Screen. Data for the bub3 strain (AID 167); settings: S. cerevisiae bub3 mutant strain, at 50.0 µM, active compounds read high
Outline: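 Mutant yeast screening strain plus compound; vehicle-treated cultures serve as the 0% inhibition reference.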

[6] = NCI Yeast Anticancer Drug Screen. Data for the mlh1 rad18 strain (AID 175); settings: S. cerevisiae mlh1 rad18 strain growth inhibition; at 50.0 µM; active compounds read high
Outline: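 Genetically defined yeast (DNA repair-deficient) exposed to compounds; growth inhibition determined relative to vehicle.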

Measured: growth inhibition

NC(=O)c1ncn2c(=O)n(CCCl)nnc12
inactive: [1] -17.2% | [2] -9.4% | [3] 1.4% | [4] 19.5% | [5] -4.15% | [6] -47.2%

COc1ccccc1NC(=O)NC1CCCCC1
inactive: [1] -2.8% | [2] -4.65% | [3] -8.2% | [4] -88% | [5] 5.5% | [6] -15.2%

N#Cc1cnn2ccn(C3OC(CO)C(O)C3O)c12 (configuration not stated)
inactive: [1] -42.8% | [2] -14.2% | [3] -18.9% | [4] -22.6% | [5] -5.45% | [6] 14.9%

O=C(O)CSSCC(=O)O
inactive: [1] -0.15% | [2] -16.6% | [3] -18.8% | [4] 23.1% | [5] -10.2% | [6] -24.5%

O=C(O)c1[nH]c(=O)[nH]c(=O)c1Br
inactive: [1] -4.3% | [2] -22.9% | [3] -9.75% | [4] -40.5% | [5] -15.7% | [6] -17.6%

Cc1ccc(C(N)=Nc2ccccc2)cc1
inactive: [1] 0.65% | [2] 0% | [3] -0.3% | [4] -2.85% | [5] 3.3% | [6] 23.4%

O=C1CN(CCCO)CC(=O)N2Cc3ccccc3CN12
inactive: [1] -8.95% | [2] 4.55% | [3] -18.7% | [4] -10% | [5] -6.85% | [6] -11.3%

O=C(O)CNc1ccc(C(=O)O)cc1
inactive: [1] -20.9% | [2] -10.1% | [3] -11.3% | [4] 41.1% | [5] -51.7% | [6] -11.7%

COc1ccc2c(c1)CC/C(=C\C1(Sc3ccccc3)CC1)C2O (configuration not stated)
inactive: [1] -12.1% | [2] -3.35% | [3] -10.2% | [4] -16.6% | [5] -10.7% | [6] -15.8%

CCN(CC)c1ccc(C(=O)c2ccccc2C(=O)O)c(O)c1
inactive: [1] -38.2% | [2] -8.75% | [3] -27.4% | [4] 5.35% | [5] -15.8% | [6] 5.2%

CCOc1ccccc1NC(=O)C(=O)C(c1ccccc1)S(=O)(=O)Cc1ccccc1 (configuration not stated)
inactive: [1] -1% | [2] -12.5% | [3] -10.1% | [4] 5.45% | [5] -7.35% | [6] -1.5%

CNC(C)C#N (configuration not stated)
inactive: [1] -17.7% | [2] -11.6% | [3] -11.9% | [4] -19.6% | [5] 0.75% | [6] -11.6%

C1=C\CCCC/C=C/CC/1
inactive: [1] 1.2% | [2] -4.75% | [3] -13.1% | [4] 5.3% | [5] 0.75% | [6] 10.7%

COc1ccccc1NC(=O)Oc1ccc(C#N)cc1
inactive: [1] 7.2% | [2] -14.5% | [3] 15% | [4] -1.8% | [5] 9.75% | [6] 0.4%

O=C(O)Cc1ccc(Br)cc1
inactive: [1] 29.4% | [2] -8.95% | [3] 11.9% | [4] 10.8% | [5] 1.1% | [6] 5.7%

CC(=O)CC1CCCCCC1
inactive: [1] 4.3% | [2] 4.3% | [3] 0.45% | [4] -11.3% | [5] 2.1% | [6] 6.3%

COC(=O)C1=C(C)N(NC(N)=O)C(C)(O)C12CCOC2=O (configuration not stated)
inactive: [1] -3.8% | [2] -2.2% | [3] 2.15% | [4] -56.8% | [5] -5.95% | [6] -14.1%

Cc1ccc(C)c(CNC(=O)NC(C)(C)C)c1
inactive: [1] -10.2% | [2] -4.25% | [3] -6.65% | [4] -63.8% | [5] -11.2% | [6] -0.75%

Cc1nc[nH]c1[N+](=O)[O-]
inactive: [1] -6.6% | [2] -11% | [3] -10% | [4] 2.2% | [5] -0.85% | [6] -12.7%

CCC(C)(C1CCC(=O)CC1)C1CCC(=O)CC1
inactive: [1] 33.6% | [2] -5.75% | [3] -0.7% | [4] -7% | [5] -0.75% | [6] 7.85%

COCCCC(NC(=O)C(CC(C)C)NC(=O)OCc1ccc(OC)cc1)C(=O)OC (configuration not stated)
inactive: [1] -9.6% | [2] -12.9% | [3] -2.25% | [4] 6.6% | [5] -9.1% | [6] 7.8%

O=c1oc2ccc(Br)cc2cc1CCS
inactive: [1] 9.9% | [2] 21.2% | [3] -4.7% | [4] 10.8% | [5] 9.55% | [6] -9.35%

CCO/C([O-])=C(\C=N\S(=O)(=O)c1ccc(C)cc1)[n+]1ccc(C)cc1
inactive: [1] 13.8% | [2] 14.7% | [3] 12.2% | [4] -17.1% | [5] -4.2% | [6] 6.45%

Cc1cccc(Nc2nc(NNC(=O)Cc3ccccc3)nc(NNC(=O)c3ccncc3)n2)c1
inactive: [1] 17.4% | [2] -12.9% | [3] 42.2% | [4] 33.4% | [5] 22.6% | [6] 18.8%

NC(=S)N/N=C/c1cc([N+](=O)[O-])ccc1O
inactive: [1] 1.95% | [2] -3.4% | [3] 25.9% | [4] 51% | [5] 8.5% | [6] -87.9%

CCCC(=O)OCc1ccc(Cl)cc1
inactive: [1] 24.6% | [2] 12.8% | [3] 6.9% | [4] 5.15% | [5] 6.55% | [6] 3.35%

O=CNc1cc([N+](=O)[O-])ccc1OCc1ccccc1
inactive: [1] 13.6% | [2] 1.6% | [3] -0.75% | [4] 4.6% | [5] 12.2% | [6] -21.9%

O=c1nnc(O)c2n(O)cccc1-2
inactive: [1] -24.2% | [2] -11.8% | [3] 6.55% | [4] -42.5% | [5] -1.75% | [6] 14%

CCOC(=O)C(CCCOC1CCCCO1)(C(=O)OCC)c1ccccc1 (configuration not stated)
inactive: [1] 21.4% | [2] -0.1% | [3] -15.2% | [4] 14.4% | [5] 8.8% | [6] -5%

CC(=O)Nc1c(C)ncn(-c2ccccc2)c1=O
inactive: [1] -36.9% | [2] -19.9% | [3] -2.95% | [4] -28.4% | [5] -2.75% | [6] -11.2%

O=C(O)C(C(=O)O)C1CCCCC1
inactive: [1] -14.6% | [2] -20.6% | [3] -20.6% | [4] -0.95% | [5] -6.5% | [6] -15.8%

COC1(OC)OC(c2ccc([N+](=O)[O-])cc2)=C(c2ccc([N+](=O)[O-])cc2)OC1(OC)OC
inactive: [1] 56% | [2] 49.9% | [3] 38.5% | [4] 57.4% | [5] 49% | [6] 37.9%

CC(C)(C)OC(=O)NCCNC(=O)OCc1ccccc1
inactive: [1] 4.25% | [2] -12.2% | [3] -16.7% | [4] 4.45% | [5] -3.5% | [6] -0.25%

O=S(=O)(N/N=C/c1ccncc1)c1ccccc1
inactive: [1] 39.4% | [2] 16.9% | [3] 60.5% | [4] 41.1% | [5] 34.5% | [6] 50.5%

Nc1ccc(-c2cc[cH-]c2)cc1.[Fe+2].c1cc[cH-]c1
inactive: [1] 8.2% | [2] 10.3% | [3] 10.8% | [4] 12.2% | [5] 21.4% | [6] 22.6%

Cc1ccc(C2SC(N)=Nc3c2c(C)nn3C(=O)c2ccccc2O)cc1 (configuration not stated)
inactive: [1] 8.65% | [2] 16.4% | [3] 34.9% | [4] 5.65% | [5] 10.2% | [6] 12.7%

CC1OC(OC2C(OC(=O)[C@]34CCC(C)(C)C[C@H]3C3=CC[C@@H]5[C@@]6(C)CC[C@H](OC7OC(CO)C(O)C(O)C7OC7OC(CO)C(O)C(O)C7O)C(C)(C)[C@@H]6CC[C@@]5(C)[C@]3(C)CC4)OCC(O)C2O)C(O)C(O)C1OC1OCC(O)C(O)C1O (some centres not stated)
inactive: [1] -24.8% | [2] -41.2% | [3] -44.5% | [4] -33.8% | [5] -32.8% | [6] -23.1%

FC(F)(F)C[P+](c1ccccc1)(c1ccccc1)c1ccccc1
inactive: [1] 40.9% | [2] 13.1% | [3] 15.3% | [4] 16.9% | [5] 11.5% | [6] 26%

CNC(=O)C1CCCN1C(=O)C(Cl)Cl (configuration not stated)
inactive: [1] -1.95% | [2] -10.6% | [3] 0.9% | [4] -21.9% | [5] -10.8% | [6] 14.2%

CC(C)(C)/C=C/N1N=NC(c2ccccc2)(c2ccccc2)C1=O
inactive: [1] 32.6% | [2] 19% | [3] 23.1% | [4] -13.2% | [5] 22.1% | [6] 26.7%

CC(=O)NNc1nc(C)c(C(/C=C/c2ccc(Cl)cc2)=N\NS(=O)(=O)c2ccc(C)cc2)s1
inactive: [1] 26.1% | [2] 2.9% | [3] 19.6% | [4] 23.2% | [5] 23.6% | [6] 9.45%

Cc1cccc(C)c1NC(=O)C(=O)CC(=O)c1cccc([N+](=O)[O-])c1
inactive: [1] 45.4% | [2] 11.9% | [3] 2.2% | [4] 24.4% | [5] 19.2% | [6] 40.9%

From PubChem BioAssay (NCI)
